Experimental data as given in PubChem BioAssay (NCI).
Compounds without any hit were thinned out: in the full panel of roughly 79,000, 15% have a hit. Values without a mark were called inactive. Activity calls are given as the source filed them. Rule as the data show it: active = growth inhibition above about 70%; inactive = the rest.

How the values were obtained:
[1] = NCI Yeast Anticancer Drug Screen. Data for the rad50 strain (AID 155);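 also: 0% = growth of vehicle-only cultures of the same strain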; conditions: S. cerevisiae rad50 strain growth inhibition, stronger effect = higher value
Procedure, shortened: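 Relative growth inhibition (compound vs vehicle) was measured in yeast with a defined repair-gene alteration.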

[2] = NCI Yeast Anticancer Drug Screen. Data for the mec2-1 strain (AID 157); conditions: S. cerevisiae mec2-1 strain, stronger effect = higher value
Procedure, shortened: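 Each compound was tested on mec2-1 yeast, a strain altered in DNA damage repair or cell cycle control. Growth inhibition is reported relative to vehicle.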

[3] = NCI Yeast Anticancer Drug Screen. Data for the sgs1 mgt1 strain (AID 161);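 also: 0% = growth of cultures given vehicle only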; conditions: S. cerevisiae sgs1 mgt1 strain, stronger effect = higher value
Procedure, shortened: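 Read-out: growth inhibition vs vehicle controls. Cells: mutant yeast strain deficient in DNA damage repair.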

[4] = NCI Yeast Anticancer Drug Screen. Data for the cln2 rad14 strain (AID 165);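 also: 0% = growth equal to vehicle treated cultures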; conditions: S. cerevisiae cln2 rad14 strain, stronger effect = higher value
Procedure, shortened: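 Test compounds were added to cln2 rad14 yeast cultures; inhibition of growth was then determined by comparison with vehicle treatment.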

[5] = NCI Yeast Anticancer Drug Screen. Data for the bub3 strain (AID 167); conditions: S. cerevisiae bub3 mutant strain, stronger effect = higher value
Procedure, shortened: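 Screening used yeast with an engineered genetic alteration affecting cell cycle control. Compound-exposed cultures were compared with vehicle cultures, and reduced growth was taken as inhibition.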

[6] = NCI Yeast Anticancer Drug Screen. Data for the mlh1 rad18 strain (AID 175); conditions: S. cerevisiae mlh1 rad18 strain growth inhibition, stronger effect = higher value
Procedure, shortened: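 Inhibition values reflect reduced growth of mutant yeast versus vehicle-treated controls following compound exposure; the mutations affect DNA damage repair.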

[7] = at 5.0 µM (retest, dose inferred, filed as 0.5)
[8] = at 50.0 µM (retest, dose inferred, filed as 5.0)

Compound	growth inhibition [1, 7]	growth inhibition [1, 8]	growth inhibition ([1]; at 50.0 µM)	growth inhibition [2, 7]	growth inhibition [2, 8]	growth inhibition ([2]; at 50.0 µM)	growth inhibition [3, 7] [%]	growth inhibition [3, 8]	growth inhibition ([3]; at 50.0 µM)	growth inhibition [4, 7] [%]	growth inhibition [4, 8]	growth inhibition ([4]; at 50.0 µM)	growth inhibition [5, 7] [%]	growth inhibition [5, 8]	growth inhibition ([5]; at 50.0 µM)	growth inhibition [6, 7]	growth inhibition [6, 8]	growth inhibition ([6]; at 50.0 µM)
FC(F)(F)c1ccc(NC(=S)SCc2ccc(Cl)cc2)cc1	8%	99% (active)	99.3% (active)	5%	99% (active)	99.7% (active)	13	99% (active)	99.5% (active)	-3	98% (active)	99.4% (active)	26	99% (active)	99.5% (active)	17%	99% (active)	99.5% (active)
COc1cc(C2c3cc4c(cc3[C@@H](Nc3cccc(O)c3)C3COC(=O)[C@H]23)OCO4)cc(OC)c1O (some centres not stated)	96% (active)	97% (active)	85% (active)	96% (active)	98% (active)	90.7% (active)	28	97% (active)	88.5% (active)	33	90% (active)	88.8% (active)	21	93% (active)	87.7% (active)	94% (active)	97% (active)	87% (active)
O=C(OCCC1CCCCC1)c1cc([N+](=O)[O-])cc([N+](=O)[O-])c1	4%	79% (active)	83.1% (active)	13%	76% (active)	75% (active)	10	70% (active)	90.3% (active)	6	71% (active)	80.5% (active)	5	82% (active)	88.5% (active)	12%	86% (active)	89.8% (active)
Nc1ccc2c(SCCCCCCCCSc3c4ccccc4nc4cc(N)ccc34)c3ccccc3nc2c1	1%	74% (active)	48.9%	1%	67%	9.15%	-2	72% (active)	22.9%	-4	32%	33.2%	-3	72% (active)	-4.05%	2%	94% (active)	32%
Cc1ccc(S(=O)(=O)Nc2ccccc2SSc2ccccc2NS(=O)(=O)c2ccc(C)cc2)cc1	46%	69%	57.5%	38%	81% (active)	63.8%	59	76% (active)	60.6%	44	82% (active)	68.9%	53	74% (active)	60.4%	63%	77% (active)	60.5%
CCCCNCc1c(O)ccc2ccccc12	14%	99% (active)	99.1% (active)	3%	99% (active)	99.2% (active)	17	99% (active)	99.1% (active)	10	98% (active)	95.8% (active)	21	99% (active)	99% (active)	36%	99% (active)	99.2% (active)
O=C(O)/C=C\C(=O)Nc1ccc2c(c1)C(=O)c1cc(F)ccc1-2	10%	20%	29%	-1%	-7%	-2.7%	-4	19%	-5.2%	-6	6%	68.2%	-2	2%	-36.6%	8%	17%	4.5%
OCc1c(-c2cccc3ccccc23)sc(-c2cccc3ccccc23)c1CO	59%	74% (active)	90% (active)	20%	85% (active)	92.8% (active)	44	56%	86.8% (active)	63	81% (active)	86.6% (active)	39	82% (active)	86.5% (active)	65%	70% (active)	88.4% (active)
CCC(/C=C/c1ccccc1)=N\Nc1ccccc1	11%	89% (active)	47.7%	-10%	83% (active)	79% (active)	1	91% (active)	34.1%	-27	76% (active)	-12.3%	-15	90% (active)	87.3% (active)	-13%	95% (active)	74.4% (active)
